From PubChem BioAssay AID504848 (National Center for Advancing Translational Sciences (NCATS), 2011)
The whole screen tested about 2,300 compounds, of which about 1,400 (61%) were called active. Inconclusive results (about 29%) are left out. The call rests on the fitted dose curve; in most records, active means well fitted inhibition curve with a large enough effect; inconclusive means small, poorly fitted or top-dose-only effect, or effect the other way; inactive means no such curve, though single readings can be large or run the other way. So high a share suggests a set chosen from earlier hits. This is one part of the list.

Assay: Confirmation screen for delayed death inhibitors of the malarial parasite plastid, 96 hour incubation; further: nearly all actives have a fitted effect of over 60% in size
Conditions: P. falciparum luciferase growth in erythrocytes; series mostly up to 28.7 µM
Summary of the method: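 Erythrocytes infected with luciferase-expressing P. falciparum (2% hematocrit, 0.1% parasitemia final) in RPMI 1640 with 0.5% Albumax, exposed to compounds 96 h at 37 C, 5% CO2. Growth inhibition read as decreased luciferase luminescence.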
Potency means the concentration at half of the fitted maximal effect.

Row | Structure (SMILES) | Potency
1 | COc1ccc(OC)c(C(=O)NC2CC(C)(C)Cc3c2cnn3-c2ccccc2)c1 (stereo not given) | 11.2 µM (active)
2 | CC1Cc2ccccc2N1CC(=O)Nc1ccc2c(c1)OCCCO2 (stereo not given) | 15.8 µM (active)
3 | O=C(CSc1nc2ccccc2n1-c1ccccc1)Nc1ncc(Cl)cc1Cl | 10 µM (active)
4 | CN1CC2=Cc3ccccc3OC23Oc2ccccc2C=C3C1 | 3.16 µM (active)
5 | CCN(CC)CCNC(=O)C1c2cc(OC)c(OC)cc2C(=O)N2CCc3ccccc3C12 (stereo not given) | 2.24 µM (active)
6 | COc1ccc(C(=O)NCC(=O)N/N=C/c2ccc([N+](=O)[O-])s2)cc1OC | 6.31 µM (active)
7 | Cc1ccc(C(=O)NC2CCCC2)cc1S(=O)(=O)N1CCCCC1 | 8.91 µM (active)
8 | O=C(OC[C@@H]1O[C@@](O)(COC(=O)c2cccnc2)[C@H](OC(=O)c2cccnc2)[C@H]1OC(=O)c1cccnc1)c1cccnc1 | 6.31 µM (active)
9 | Cc1ccc(S(=O)(=O)N2CCN(C(=O)c3cc(S(=O)(=O)N(C)C)ccc3N3CCCC3)CC2)c(C)c1 | 8.91 µM (active)
10 | OC1CCN(c2c3c(nc4cc(-c5ccc(Cl)cc5)nn24)CCC3)CC1 | 3.98 µM (active)
11 | COc1ccc(C2c3[nH]c4ccccc4c3CCN2Cc2ccoc2)c(F)c1 (stereo not given) | 12.6 µM (active)
12 | COC1C(OC(=O)/C=C/C=C/C=C/C=C/C(=O)O)CCC2(CO2)C1C1(C)OC1CC=C(C)C (stereo not given) | 0.0501 µM (active)
13 | COc1ccc(NC(=O)c2c(-c3c(Cl)cccc3Cl)noc2C)c(OC)c1 | 2.24 µM (active)
14 | O=C(N/N=C/c1ccccn1)c1cc([N+](=O)[O-])cc([N+](=O)[O-])c1 | 3.16 µM (active)
15 | CN(CCCNC(=O)c1ccc(CS(=O)c2ccc(Br)cc2)o1)Cc1ccccc1 (stereo not given) | 1.78 µM (active)
16 | Cc1ccccc1C(=O)Nc1ccc2c(c1)CCCN2C(=O)c1cccs1 | 12.6 µM (active)
17 | Nc1cc[n+](CC(=O)c2ccc3c(c2)OCCO3)cc1 | 4.47 µM (active)
18 | COc1cccc(CNC(=O)c2cc3oc4ccccc4c3n2C)c1OC | inactive
19 | C/C(=N\NC(=O)c1ccc(Cl)c(Cl)c1)c1ccc(Br)s1 | 2 µM (active)
20 | COc1ccc(Cl)cc1C(=O)Nc1ccncc1 | 12.6 µM (active)
21 | O=S1(=O)Nc2c(ccc3cccnc23)-c2ccccc21 | 1.58 µM (active)
22 | CCC/C(=N\NC(=O)c1ccco1)c1ccc(Cl)s1 | 12.6 µM (active)
23 | Cc1cccc(CCNC(=O)CNS(=O)(=O)c2ccc3nc(C)sc3c2)c1 | 1.58 µM (active)
24 | CN(CCCN1c2ccccc2CCc2ccccc21)CC(=O)c1ccc(Cl)cc1 | 12.6 µM (active)
25 | CCc1nc(SCC(=O)Nc2ccc(N(C)C)cc2)n[nH]1 | 2.82 µM (active)

Row | Structure (SMILES) | Potency
26 | Cc1cccc(N(C)C(=O)CN(C)S(=O)(=O)c2ccc3c(c2)c(=O)n(C)c(=O)n3C)c1 | 12.6 µM (active)
27 | COc1ccc2c(CC(=O)OCC(=O)Nc3cccc(S(N)(=O)=O)c3)coc2c1 | inactive
28 | CCOc1ccccc1CNC(=O)c1cc2oc3ccccc3c2n1CC | 12.6 µM (active)
29 | O=C(C[n+]1cc(Br)cc2ccccc21)c1ccccc1 | 5.01 µM (active)
30 | CCN(CC)c1ccc(/C=C/c2cccc[n+]2C)c(OC)c1 | 0.141 µM (active)
31 | COC(=O)C1=C(C)NC2=C(C(=O)CC(c3cccs3)C2)C1c1ccsc1 (stereo not given) | 12.6 µM (active)
32 | O[C@@H]1[C@@H](O)C=C2CCN3Cc4cc5c(cc4[C@H]1C23)OCO5 (stereo not given in full) | 1.58 µM (active)
33 | Cc1[nH]c2ccccc2c(=O)c1C(=O)/C=C/c1ccccc1 | 3.55 µM (active)
34 | COCCN(C(=S)Nc1ccc(OC)c(Cl)c1)C1CCN(C(C)C)CC1 | 11.2 µM (active)
35 | Cc1ccc(C(=O)OCc2nnc(-c3ccc(Br)cc3)o2)cc1 | inactive
36 | Cc1c(C(=O)N2CCC(n3nccc3NC(=O)C3CC3)CC2)[nH]c2ccc(Cl)cc12 | 14.1 µM (active)
37 | CC(C)[C@H](NC(=O)N1CCn2c1nc1ccccc12)C(=O)N[C@H](C(=O)O)c1ccccc1 | inactive
38 | Cc1ccc(N(Cc2ccco2)C(=O)c2ccc(N3CCCCC3)c([N+](=O)[O-])c2)cc1 | 10 µM (active)
39 | Clc1cccc(CN2CCc3c([nH]c4ccccc34)C2)c1 | 12.6 µM (active)
40 | O=C(Nc1ccon1)c1nc[nH]c1C(=O)NCc1ccccc1 | 7.94 µM (active)
41 | Cc1nn(-c2ccccc2)c(N2CCCC2)c1/C=N/NC(=O)c1ccccc1O | 3.98 µM (active)
42 | Cc1c(NC(=S)NC(=O)C(C)(C)C)c(=O)n(-c2ccccc2)n1C | inactive
43 | COc1cc2c(cc1OC)CN(C(=O)COc1ccccc1C#N)CC2 | inactive
44 | Cc1ccc(-n2c(-c3ccc(Cl)cc3)c[n+]3c2CCC3)cc1 | 0.0398 µM (active)
45 | S=C(Nc1ccccc1Cl)N(Cc1ccccc1)Cc1cccnc1 | 11.2 µM (active)
46 | O=C(c1ccsc1)N1CCCC(N2CCN(c3cccc(C(F)(F)F)c3)CC2)C1 (stereo not given) | 12.6 µM (active)
47 | CCC(C)[C@H](NC(=O)NCCCOC(C)C)C(=O)OC (stereo not given in full) | inactive
48 | CCc1ccc(/C=N/n2c(C)cc(C)c(C#N)c2=O)cc1 | 6.31 µM (active)
49 | COCCNCC(=O)NC12CC3CC(CC(C3)C1)C2 | inactive
50 | CCOc1ccc(-c2c(C(=O)N/N=C/c3ccc(OC(C)C)cc3)nnn2-c2nonc2N)cc1 | 12.6 µM (active)
